This is a sample that favours compounds with a hit; in the whole collection about 11% have one here.
HEK293 tox: HEK 293 cell cytotoxicity | HEK 293 viability, ATP luminescence (CellTiter-Glo), 48-72 h | Potency, µM (top dose mostly 115 µM), hits mostly inhibitors | 94,000 tested, 6.6% active | AID 1345083; also: nearly all actives have a fitted effect of over 60% in size
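Luminescence from cellular ATP, measured with CellTiter-Glo, indicates HEK 293 viability. Cells plated at 250 cells/well are treated with compound for 48 or 72 hr at 37 degree Celsius before reagent addition.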
hNpr1 antagonist: blocks ANP-stimulated signaling of human Npr1 receptor. P16066. Potency, µM (titrated, usually from 46.3 µM), usual class: inhibitors. AID 1347048. 76,000 tested, 1.6% active. HEK293 hNpr1 GloSensor cGMP, ANP-stimulated luminescence; calls by dose curve; also: nearly all actives have a fitted effect of over 60% in size
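HEK293 cells stably expressing human Npr1 and cGMP GloSensor pGS-40F, loaded 2 h with 2% GloSensor reagent, given compound 30 min at room temperature. Luminescence read before and 20 min after 0.1 nM hNppA.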
NIH3T3 tox: cytotoxic compounds in NIH 3T3 cells | NIH 3T3 viability, CellTiter-Glo ATP luminescence, 48-72 h | Potency, µM (doses to about 96.7 µM), usual class: inhibitors | 94,000 tested, 4.3% active; also: nearly all actives have a fitted effect of over 55% in size
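Viability of NIH 3T3 cells after 48 or 72 hr compound treatment at 37 °C was assessed by CellTiter-Glo, with luminescence imaged following a 10 min room-temperature step.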
FLuc inh: Photinus pyralis luciferase inhibition; P08659; Potency, µM (doses to about 115 µM), hits mostly inhibitors; 76,000 tested, 2.5% active; purified P. pyralis luciferase, luminescence, biochemical; also: nearly all actives have a fitted effect of over 65% in size
Target sequence (P08659 whole entry, looked up): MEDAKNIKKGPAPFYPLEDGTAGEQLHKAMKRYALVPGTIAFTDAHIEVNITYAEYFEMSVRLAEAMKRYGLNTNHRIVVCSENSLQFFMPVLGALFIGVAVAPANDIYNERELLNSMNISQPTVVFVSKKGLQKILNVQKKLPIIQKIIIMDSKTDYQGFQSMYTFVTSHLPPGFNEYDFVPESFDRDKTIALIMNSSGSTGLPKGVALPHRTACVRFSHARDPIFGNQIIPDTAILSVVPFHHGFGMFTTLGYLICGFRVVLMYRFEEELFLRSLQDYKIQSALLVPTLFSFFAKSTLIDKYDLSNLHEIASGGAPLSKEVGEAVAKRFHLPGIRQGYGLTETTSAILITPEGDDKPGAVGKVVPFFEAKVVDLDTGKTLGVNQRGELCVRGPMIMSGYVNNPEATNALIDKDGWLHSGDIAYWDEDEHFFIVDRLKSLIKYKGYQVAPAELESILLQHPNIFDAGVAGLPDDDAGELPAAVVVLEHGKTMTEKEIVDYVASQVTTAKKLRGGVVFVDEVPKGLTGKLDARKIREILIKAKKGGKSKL
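FLuc 10nM, D-luciferin 10uM, ATP 10uM, Mg acetate 10mM, Tris acetate pH 7.5, Tween/BSA; cpd qHTS; enzyme added last; CCD luminescence.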
A number is an active result. Unless noted, calls follow the shape of the dose curve; as a rule, active = well fitted curve in the direction sought with a large enough effect; inconclusive = small, poorly fitted or top-dose-only effect, or another doubt; inactive = no such curve, though single readings can be large; an effect the other way counts as inactive or inconclusive.

Screening COc1ccc(C(=O)N2CCC3(CC2)NC(=O)N(Cc2ccccc2)C3=O)cc1F returned HEK293 tox inconclusive, hNpr1 antagonist inconclusive, NIH3T3 tox inactive and FLuc inh inactive.
Screening COC1CCCN(C(=O)c2cc(-c3ccc(F)cc3)cc3ncn(C)c23)C1 (centres undefined) returned HEK293 tox inconclusive, hNpr1 antagonist inactive, NIH3T3 tox inactive and FLuc inh 25µM.
O=C(NCc1ccc(Cl)cc1)c1c[nH]c2cccnc12 was read as HEK293 tox 35µM and NIH3T3 tox 16µM.
Screening CN1CCC(OC2CCN(C(=O)CCCc3ccccc3)CC2)CC1 returned HEK293 tox inactive, hNpr1 antagonist inactive, NIH3T3 tox inactive and FLuc inh 28.2µM.
`COc1ccccc1-c1nnc2ccc(C(=O)NC3CCCCC3)cn12` gave HEK293 tox inactive and NIH3T3 tox inactive.
`O=C(NCCc1ccccc1)C1CCCCN1Cc1ccc(-c2ccsc2)cc1` (centres undefined) gave HEK293 tox 28.2µM and NIH3T3 tox inconclusive.
Cc1cc(C)cc(-c2ccc(CN3CCCC(NC(=O)c4ccc(C(F)(F)F)cc4)C3)cc2)c1 (centres undefined) was read as HEK293 tox inactive and NIH3T3 tox inactive.
`COc1ccc(-c2cnc([C@@H]3COCCN3Cc3cccc(C#N)c3)[nH]2)cc1` gave HEK293 tox inconclusive, hNpr1 antagonist inactive, NIH3T3 tox inactive and FLuc inh inactive.
For Cc1nn(-c2ccccc2)c2c1C(C)N(C1CCN(C(=O)c3cccc(Cl)c3)C1)C2=O (centres undefined) the results were HEK293 tox 22µM and NIH3T3 tox 32µM.
`Cc1cccc(C(=O)N2CCCC(c3noc(COc4ccccc4F)n3)C2)c1` (centres undefined) gave HEK293 tox inconclusive, hNpr1 antagonist inactive, NIH3T3 tox inconclusive and FLuc inh inactive.
`O=C(C1CCOCC1)N1CC(Oc2ccc(-c3nc(-c4ccccc4)no3)cc2)C1` gave HEK293 tox inconclusive, hNpr1 antagonist inconclusive, NIH3T3 tox inactive and FLuc inh inconclusive.
Screening Cc1[nH]cnc1C(=O)N1CCOc2c(O)cc(-c3csc4ccccc34)cc2C1 returned HEK293 tox 45µM, hNpr1 antagonist inactive, NIH3T3 tox 79µM and FLuc inh inactive.
For COc1cccc(-c2cccc(C(=O)N3CCN([S+](=O)([O-])c4ccccc4)CC3)c2)c1 the results were HEK293 tox 35µM and NIH3T3 tox inconclusive.
Screening COCCNc1ncc(-c2ccc(OC)cc2)c2c1OCC2 returned HEK293 tox inconclusive, hNpr1 antagonist inactive, NIH3T3 tox inconclusive and FLuc inh 45µM.
`Cc1cc2c(-c3ccccc3O)nc(-c3c(C)noc3C)cc2[nH]1` gave HEK293 tox inconclusive, hNpr1 antagonist inactive, NIH3T3 tox inconclusive and FLuc inh inactive.
For COc1ccc(C(=O)Nc2ccc3c(c2)CN(Cc2cccc(OC)c2OC)C(=O)CO3)cc1OC the results were HEK293 tox inconclusive, hNpr1 antagonist inactive, NIH3T3 tox inactive and FLuc inh inactive.
O=C(c1ccncc1)N1CC2CCC(C1)N2Cc1ccc(-c2cncnc2)cc1 was read as HEK293 tox inconclusive and NIH3T3 tox inactive.
COc1ccc(-c2[nH]nc3ncc(-c4ccccc4F)nc23)c(C)c1 was read as HEK293 tox 63µM, hNpr1 antagonist inactive, NIH3T3 tox 50µM and FLuc inh inactive.
`COc1ccccc1Nc1ccnc(N2CCCC2C(=O)NCC(F)F)n1` (centres undefined) gave HEK293 tox inactive and NIH3T3 tox inactive.
`COCCNC(=O)c1ccc2nnc(-c3ccc(Cl)cc3)n2c1` gave HEK293 tox inactive and NIH3T3 tox inactive.
O=C(Nc1ccccc1)N[C@H]1CO[C@H]2[C@@H]1OC[C@H]2OC(=O)Nc1ccccc1 was read as HEK293 tox inconclusive, hNpr1 antagonist inactive, NIH3T3 tox inactive and FLuc inh 44.7µM.
`CCCCn1c(=O)c(C(=O)N2CCN(C(=O)c3ccc(Cl)nc3)CC2)nc2cccnc21` gave HEK293 tox inactive and NIH3T3 tox inactive.
COc1ccc(-c2noc(Nc3ccc4c(c3)OCO4)n2)cc1 was read as HEK293 tox inconclusive, hNpr1 antagonist inactive, NIH3T3 tox inactive and FLuc inh inconclusive.
`CCc1ccc(C(=O)N2CCC(n3cnnc3-c3ccccc3)CC2)cc1` gave HEK293 tox inactive, hNpr1 antagonist inactive, NIH3T3 tox inactive and FLuc inh inactive.
For Cn1ccc(C(=O)N2CC(COc3ccccc3)C3(C2)CN(c2ccccc2)C3)n1 (centres undefined) the results were HEK293 tox inconclusive, hNpr1 antagonist inactive, NIH3T3 tox 100µM and FLuc inh inactive.
For CC1=C[C@@H](CNCc2ccncc2)[C@H](C(C)C)C[C@H]1Cc1nnc(-c2ccccc2F)o1 the results were HEK293 tox 20µM, hNpr1 antagonist inconclusive, NIH3T3 tox inconclusive and FLuc inh inactive.
Screening COc1ccc(-c2nc3ccc(-c4ccc5c(c4)OCO5)cc3o2)c(OC)c1OC returned HEK293 tox inconclusive, hNpr1 antagonist inactive, NIH3T3 tox inconclusive and FLuc inh 13µM.
Screening O=C(CCC[C@H]1NC[C@@H]2C[C@H]1CN(Cc1ccccc1)C2)N1CCN(c2ncccn2)CC1 returned HEK293 tox inactive, hNpr1 antagonist inactive, NIH3T3 tox inactive and FLuc inh inactive.
COc1ccc(-c2cc3c(ccn3C)c(C(=O)NCc3cccnc3)n2)cc1 was read as HEK293 tox 112µM, hNpr1 antagonist inactive, NIH3T3 tox inconclusive and FLuc inh inconclusive.
Screening CCn1c2c(c(=O)n1Cc1ccccc1)CCN(Cc1nccs1)C2 returned HEK293 tox inactive, hNpr1 antagonist inactive, NIH3T3 tox inconclusive and FLuc inh inactive.
`CC(C)c1noc(C2CCCN(Cc3cn(C(C)C)c4ccccc34)CCC(=O)NCC2)n1` (centres undefined) gave HEK293 tox 40µM, hNpr1 antagonist inactive, NIH3T3 tox inconclusive and FLuc inh inactive.
For Cc1cc(S(=O)(=O)N2CCC(c3noc(COc4ccc(F)cc4)n3)CC2)ccc1F the results were HEK293 tox 25.1µM, hNpr1 antagonist inconclusive, NIH3T3 tox 35.5µM and FLuc inh inactive.
For CN(C)C(=O)[C@@H]1CCCN1c1nccc(Nc2ccccc2Cl)n1 the results were HEK293 tox inconclusive and NIH3T3 tox inactive.
`CCCc1noc(-c2cn(C3CCN(C(=O)c4ccc[nH]4)CC3)nn2)n1` gave HEK293 tox inactive, hNpr1 antagonist inactive, NIH3T3 tox inactive and FLuc inh inactive.
`O=C(NC1CCN(c2cc(-c3ccc(Cl)cc3)[nH]n2)CC1)c1cccc(F)c1` gave HEK293 tox inconclusive, hNpr1 antagonist inactive, NIH3T3 tox inactive and FLuc inh inactive.
For COc1ccc(C(=O)N2CCN3CCS(=O)(=O)N(C4CC4)C(=O)C3C2)c(OC)n1 (centres undefined) the results were HEK293 tox inactive and NIH3T3 tox inactive.

High-throughput results deposited in PubChem by National Center for Advancing Translational Sciences (NCATS).
